Screening data: PubChem, National Center for Advancing Translational Sciences (NCATS)
An excerpt weighted towards active compounds, which were near 10% of everything screened.
Gal4-VP16 FLuc – VP16 counterscreen qHTS for inhibitors of ROR gamma transcriptional activity; Drosophila S2 Gal4-VP16 UAS-luciferase, luminescence, 20 h; AID 2546, 2010; 310,000 compounds, 3.5% hits; Potency, µM (series often up to 53.6 µM), most hits filed as inhibitors;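 note: Gal4-VP16 expression switched on by copper sulfate through the metallothionein promoter; nearly all actives have a fitted effect of over 50% in size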
KB-3-1 cytotox – qHTS assay for MDR1-selective chemotherapeutics: Primary screen using the parental adenocarcinoma cell KB-3-1; KB-3-1 viability, CellTiter-Glo ATP luminescence, 72 h; Potency, µM (highest dose often 46.1 µM), actives largely listed as cytotoxic; 400,000 compounds, 1.4% hits; note: nearly all actives have a fitted effect of over 60% in size
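Cytotoxicity in the drug-sensitive parental line KB-3-1 was scored as loss of CellTiter-Glo luminescence following 72 h incubation with compound. Values come from curve fitting of normalized concentration-response data.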
SW480 rerep – A quantitative high throughput screen for small molecules that induce DNA re-replication in SW480 colon adenocarcinoma cells. 340,000 compounds, 1.8% hits. Potency, µM (top dose mostly 46.1 µM), most hits filed as activators. SW480 DNA re-replication, Hoechst DNA content imaging, 48 h; note: nearly all actives have a fitted effect of over 55% in size
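Image-based read-out: total Hoechst fluorescence of nuclei (405 nm excitation, 500-530 nm emission), with hits raising the fraction of high-intensity nuclei. SW480 colon cells incubated 48 hr with compounds at 37 C.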
RORg inh – qHTS for inhibitors of ROR gamma transcriptional activity. Potency, µM (top dose mostly 53.6 µM), usual class: inhibitors. Drosophila S2 Gal4-RORgamma UAS-luciferase reporter, 20 h. Nuclear receptor ROR-gamma (Mus musculus), P51450. 310,000 compounds, 5.4% hits; note: nearly all actives have a fitted effect of over 60% in size
Target sequence (P51450 whole entry, looked up, the tested form may be a part): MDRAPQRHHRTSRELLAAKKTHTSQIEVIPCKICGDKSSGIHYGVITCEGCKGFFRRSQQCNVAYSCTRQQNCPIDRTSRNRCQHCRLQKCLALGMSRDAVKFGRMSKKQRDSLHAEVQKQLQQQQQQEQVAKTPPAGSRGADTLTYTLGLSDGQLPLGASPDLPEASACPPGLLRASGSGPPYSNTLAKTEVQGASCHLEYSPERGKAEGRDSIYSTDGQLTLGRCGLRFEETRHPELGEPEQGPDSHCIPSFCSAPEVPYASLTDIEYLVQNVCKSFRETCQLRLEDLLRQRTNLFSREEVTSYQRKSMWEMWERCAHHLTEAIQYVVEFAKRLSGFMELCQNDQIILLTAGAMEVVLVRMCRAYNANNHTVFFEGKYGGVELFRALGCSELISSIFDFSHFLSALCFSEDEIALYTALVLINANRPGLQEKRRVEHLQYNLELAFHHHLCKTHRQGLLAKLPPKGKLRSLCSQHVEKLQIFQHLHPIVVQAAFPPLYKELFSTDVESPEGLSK
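Compounds are pin-transferred onto Drosophila Schneider cells expressing a copper-inducible Gal4–ROR gamma transactivation domain fusion. After 1 hr, copper sulfate is added to 700 uM final; luciferase is read 20 hr later.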
MCF10A rerep – A quantitative high throughput screen for small molecules that induce DNA re-replication in MCF 10a normal breast cells. MCF 10A DNA re-replication, Hoechst nuclear intensity, 48 h. 350,000 compounds, 2.9% hits. Potency, µM (series often up to 46.1 µM), actives largely listed as activators; note: nearly all actives have a fitted effect of over 50% in size
KB-V1 MDR tox – qHTS assay for MDR1-selective chemotherapeutics: Primary screen using the drug-selected MDR subline cells KB-V1; KB-V1 MDR cells viability, CellTiter-Glo, 72 h; Potency, µM (titrated, usually from 46.1 µM), usual class: cytotoxic; 400,000 compounds, 3.4% hits; note: nearly all actives have a fitted effect of over 60% in size
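Cytotoxicity via CellTiter-Glo luminescence after 72 h compound exposure at 37 degrees C. Cells: drug-selected KB-V1 line, DMEM phenol-red free plus 10% FBS. Compounds tested at multiple concentrations; normalized data fitted to concentration-effect curves.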
Numbers stand for hits; n = inactive; u = inconclusive; x = no result shown; ! = not confirmed by another sample; [ ] = remark or other dose. Calls come from the whole dose curve; as a rule, active = well fitted curve in the direction sought with a large enough effect; inconclusive = small, poorly fitted or top-dose-only effect, or another doubt; inactive = no such curve, though single readings can be large; an effect the other way counts as inactive or inconclusive.

SMILES | Gal4-VP16 FLuc | KB-3-1 cytotox | SW480 rerep | RORg inh | MCF10A rerep | KB-V1 MDR tox
CN(CC(=O)NCCc1ccccc1)S(=O)(=O)c1cccc2nsnc12 | u | n | u | u | n | 9.2µM
O=C(Nc1nc(=O)c2ccccc2s1)c1ccc(Cl)cc1 | n[0.365 µM] | n | n | 3.16µM | n | n
CCCNC(=O)CCC(=O)N1Cc2cccc(OC)c2Oc2ncccc21 | x | n | x | x | x | n
CCc1ccc(CN(Cc2ccco2)c2cnc(S(C)(=O)=O)nc2C(=O)Nc2c(C)cccc2C)cc1 | x | n | x | x | x | n
CCOC(=O)c1cc(S(=O)(=O)Nc2cc(OC)ccc2OC)[nH]n1 | x | n | x | x | x | n
CC(NC(=O)COc1ccc(-c2nnco2)cc1)c1ccc(Cl)cc1Cl (stereo not given) | n | u | x | u | n | 21µM
O=C1c2ccccc2C(=Cc2cccnc2)c2ccccc21 | x | n | x | x | x | n
COc1ccc(OC)c(NC(=O)c2c(N3CCCC3=O)c3cc(OC)ccc3n2C)c1 | x | n | x | x | x | n
CCOC(=O)N1CCN(C(=O)c2ccc(S(=O)(=O)Nc3ccc(C)cc3)cc2)CC1 | x | 7.3µM | n | x | n | 10µM
O=C(Nc1cccc2cccnc12)c1ccc2c(c1)OCCO2 | n | n | n | n | u | 13µM
Cc1cc(C)nc(SCC(=O)c2ccc(O)c(O)c2)n1 | u | n | n | n | n | n
COc1cc(NC(=O)c2ccccc2F)ccc1NC(=O)c1cc2ccccc2o1 | 13µM | n | u | u | 2.3µM | n
Cc1cc(C)cc(C(=O)Nc2nnc(SCC(=O)N3CCCc4ccccc43)s2)c1 | n | n | n | n | n | u
CCCCCCCC(=O)N/N=C/c1cccnc1 | n | n | n | n | n | n
CC(C)OC(=O)c1cc2c(OC[C@@H](O)CNC(C)(C)C)cccc2[nH]1 | n | x | x | n | x | x
COc1ccc(C(=O)NC2CCCCCCC2)cc1OC | x | u | n | x | n | u
COc1cc2c(=O)c(S(=O)(=O)c3ccc(C)cc3)cn(Cc3cccc(C)c3)c2cc1OC | x | n | x | x | x | n
COc1ccc(-c2cc(C(F)(F)F)nc(SCC(=O)NCc3cnn(C)c3C)n2)cc1OC | n | u | n | n | n | 9.2µM
CCc1ccc(C(=O)/C=C/Nc2ccc(S(=O)(=O)Nc3onc(C)c3C)cc2)cc1 | 16µM | n | n | u | 26µM | n
Cc1ccc2nc(CSc3nnc(-c4ccco4)n3-c3ccccc3)cc(=O)n2c1 | x | n | n | x | n | 10.3µM
O=C(Nc1ccccc1)C1=C[C@@H](C2CCCCC2)C[C@@H](OCc2ccc(CO)cc2)O1 | n | u | u | n | 16µM | n
O=C(Oc1ccc(Cl)c2cccnc12)N1CCOCC1 | n | n | n | n | n | n
CCN=C1S/C(=C\c2ccc(O)c(OCC)c2)C(=O)N1CC | n | n | u | n | u | 18.4µM
N#CC1=C(N)Oc2cc(Nc3ccccc3)ccc2C1c1ccncc1 (stereo not given) | n | u | 16µM | n | u | n
Cc1cccc(NC(=S)NC(=O)/C=C/c2ccco2)c1 | u | 4.6µM | 2.1µM | 4.5µM | u | 5.2µM
SMILES | Gal4-VP16 FLuc | KB-3-1 cytotox | SW480 rerep | RORg inh | MCF10A rerep | KB-V1 MDR tox
O=C(Nc1nnc(-c2ccc3c(c2)CCCC3)o1)C1COc2ccccc2O1 (stereo not given) | 7.9µM | n | n | 3.5µM | n | n
COc1ccc(NC(=O)N2CCN(c3nc(-c4cccc(OC)c4)cs3)CC2)cc1 | n | u | n | u | u | 11.6µM
Fc1ccc(NC(=S)Nc2ccc(Cl)cc2)cc1 | n | n | n | u | n | n
O=C(NC(CO)(CO)CO)c1coc(=O)c(Br)c1 | n | n | 7.3µM | n | 3.3µM | n
O=C(O)c1cc(-c2ccc3ccccc3c2)nc2ccc(F)cc12 | n | u | n | 22.4µM | u | n
COC(=O)[C@H](C)NC(=O)C/C=C\[C@@H](C)[C@@H](CO)OC | n[10 µM] | x | x | n[10 µM] | x | x
